The values below come from the supplement of paper PMC3334620.

The full ranking holds about 33,000 sequences; the median of “E-score (-0.5 to 0.5)” is about -0.016, and the highest 2% start at about 0.32. The sample as a whole holds a higher share of the highest values than the screen did.

This test concerns the target T1, Stp1 (UniProt B3LFK1).
T1 sequence: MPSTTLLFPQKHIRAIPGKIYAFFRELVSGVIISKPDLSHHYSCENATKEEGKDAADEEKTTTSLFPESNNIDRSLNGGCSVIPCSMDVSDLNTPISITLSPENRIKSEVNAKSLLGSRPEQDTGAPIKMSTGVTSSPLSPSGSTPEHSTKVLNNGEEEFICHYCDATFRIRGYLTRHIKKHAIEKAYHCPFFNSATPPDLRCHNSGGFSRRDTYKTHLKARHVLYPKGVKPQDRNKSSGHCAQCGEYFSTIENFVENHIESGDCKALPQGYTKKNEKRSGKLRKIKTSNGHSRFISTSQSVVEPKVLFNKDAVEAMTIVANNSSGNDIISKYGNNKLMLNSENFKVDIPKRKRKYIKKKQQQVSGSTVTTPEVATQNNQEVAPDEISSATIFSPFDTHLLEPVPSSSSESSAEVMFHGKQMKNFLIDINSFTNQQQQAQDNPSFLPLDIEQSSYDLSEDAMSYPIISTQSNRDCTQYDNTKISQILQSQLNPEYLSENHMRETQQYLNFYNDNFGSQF
The test can be described thus: PBM E-score (8-mer binding enrichment) (E-score (-0.5 to 0.5)); higher = stronger / more preferred TF binding. The settings on record: protein concentration: 200 nM; construct: GST-full length. On the procedure:
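Universal 'all 10-mer' protein binding microarrays (Agilent AMADID 015681) probed with GST-tagged S. cerevisiae TFs (full-length or DBD) made by in vitro transcription/translation (PURExpress), about 100-200 nM. Bound TF was detected with fluorescent anti-GST. Each ungapped 8-mer (which stands for itself and its reverse complement) is scored by the PBM enrichment score (E-score), a modified Wilcoxon-Mann-Whitney statistic from -0.5 to +0.5, computed with the Universal PBM Analysis Suite. Scale: above 0.35 generally sequence-specific binding.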
Consider CCCATGCC, for which the “PBM E-score” value was -0.0109. To CGTACGCC belongs 0.233.

Turning to AGGTTGCC, the “PBM E-score” value is -0.0941. With AAAACGCG the figure was 0.251; with AACGCGCG, 0.232. To GCTTGGAA belongs -0.00205; to AGCGCTGA, -0.0259; to ATGGCAAC, 0.289. Consider ACTTATCC, for which the “PBM E-score” value is -0.0589. With ATCGTTTC the figure was -0.0261. With AGCGGGAT the figure was 0.0317. To AAGGCATG belongs 0.158. As for AGTATAAA, the “PBM E-score” value is 0.297.

Regarding AAGAGCCA, the “PBM E-score” value was 0.103. For ACGCGCTC, the “PBM E-score” value was 0.105.

In the case of ATACGGAA, the “PBM E-score” value was 0.268. With ACGAGGCA the figure was 0.37; with AATCGCCG, 0.431.

With AGGCGACA, the “PBM E-score” value is 0.197.

Turning to TATAAATA, the “PBM E-score” value is 0.198. With CTATGCAA the figure was -0.0966. To ACGGCAGT belongs 0.403; to GAAGGCGC, 0.333; to AGTATATC, 0.0639. To ACGGTTAA belongs 0.0599. With ATGCAGGA, the “PBM E-score” value is -0.258.

Consider CATACGGA, for which the “PBM E-score” value was 0.268. To CCAAGCCC belongs -0.241; to AACGCCTA, 0.0856; to ATGGAGGC, -0.236. To ACCCGCAC belongs 0.129; to ATATATAG, 0.318. To ACGCGCCC belongs 0.289; to TAGGGCGA, 0.178.

Regarding CCTCTCTC, the “PBM E-score” value is -0.339. To ATAGCAGC belongs -0.187. Consider CGGAGCCG, for which the “PBM E-score” value was 0.302. With TCGCGGAA the figure was -0.0668.

For the sequence CCCCTGCC, the “PBM E-score” value is -0.198. For CTGTGATC, the “PBM E-score” value came to -0.0819.

In the case of CTGCCAGC, the “PBM E-score” value is -0.204. With ATAAAGGG the figure was 0.0416; with CACGCACG, 0.203. To GAAGTGAC belongs -0.0146; to AGGCATCA, 0.215; to AAGGACCG, -0.117.

Turning to CCCAGTCG, the “PBM E-score” value was determined as -0.267. To AAAGGCAC belongs 0.392. As for CTACCCCA, the “PBM E-score” value turned out to be -0.114. To ACGCGGCT belongs 0.446. Take CACGGCTA: the “PBM E-score” value amounted to 0.415. As to CTGCCGCA, the “PBM E-score” value was determined as 0.347. With CATGCACA the figure was 0.0872; with GGCCGCCC, -0.0498; with CCGTATAA, 0.341. With ATGCCGGC the figure was 0.0928. To GTCGCAAC belongs -0.0752. Regarding CTTGCTTA, the “PBM E-score” value was -0.203. To GGATTGAA belongs -0.0161; to CTGCACGC, -0.0205.

For the sequence GATGCCCC, the “PBM E-score” value was -0.129. To CCGCGGTC belongs -0.0134. Consider GTGAAGTA, for which the “PBM E-score” value is -0.0855. With TCGCGGCA the figure was 0.346; with ACAAGGGA, -0.144. With CCCGCCGC the figure was 0.332; with CGCGCAGA, 0.22. With GATGCCGC the figure was 0.466. As to CTAAGGGC, the “PBM E-score” value is -0.224. As for AAGGCAGA, the “PBM E-score” value was determined as -0.164. In the case of CGGCAGAC, the “PBM E-score” value is 0.0714. To CACTAAAA belongs 0.123. To ACCGTAAA belongs 0.0391. With CAAAACGG the figure was 0.308; with CGTACGGC, 0.482.

As for GCCACGGA, the “PBM E-score” value is 0.163. Turning to ACGCCGGA, the “PBM E-score” value is 0.00769.

Take ACGCACCG: the “PBM E-score” value was 0.0649. For the sequence CGGGCACC, the “PBM E-score” value was determined as 0.237.

CAAGGCGC: the “PBM E-score” value is 0.4. AGCGCGCC: the “PBM E-score” value is 0.196. With CAGGGGGG the figure was -0.469; with ACACGAAA, 0.0839. With AAGACGCC the figure was 0.321.

GCGCCTTA: the “PBM E-score” value turned out to be 0.399. With CAGGCACC the figure was -0.107.
